Test results taken from PubChem BioAssay AID2284383 (EPA ToxCast).
Results filed as inconclusive are left out. Activity calls are given as the source filed them. The calls were made as follows: active = hit-call score of the fitted dose curve at least 0.9, where 1 is the maximum; inconclusive = response in the unintended direction; inactive = score below 0.9.

Molecular target: human Retinoic Acid Receptor gamma (RARg) Agonism, RARG (gene 5916) (UniProt P13631)
Assay: ERF_TW_NR_COA_hRARG: Eurofins (ERF) Nuclear Receptor (NR) Functional Coactivator Assay for human Retinoic Acid Receptor gamma (RARg) Agonism
Procedure: ERF_TW_NR_COA_hRARG is a biochemical, single-readout assay that uses extracted gene-proteins in a cell-free assay. Measurements were taken 16 hours after chemical dosing in a 96-well plate. […] It is designed to measure FRET using a type of binding reporter as detected by fluorescence intensity of AM580 with fluorimetry technology.Data from the assay component ERF_TW_NR_COA_hRARG was analyzed at the assay endpoint, ERF_TW_NR_COA_hRARG, in the positive analysis fitting direction relative to DMSO as the negative control and baseline of activity. Using a type of binding reporter, gain-of-signal activity can be used to understand changes in binding as they relate to gene RARG. To generalize the intended target to other relatable targets, this assay endpoint is annotated to the nuclear receptor intended target family, where the subfamily is non-steroidal.
Human recombinant retinoic acid receptor […] (RARgamma) receptors expressed in bacteria are used. Test compound and/or vehicle is incubated with the 25 nM receptors and binding buffer in modified Tris-HCl buffer pH 7.4 for 16 hours at 4C. Determination of the amount of complex formed is read spectrofluorimetrically (excitation:337 nm, emission:620/665 nm). Test compound-induced increase in fluorescence by 50 percent or more (>/= 50%) relative to the 0.3 uM AM580 response indicates possible RARgamma receptor agonist activity. […] Membrane protein may change from lot to lot, the concentration used will be adjusted if necessary.

Sequence of human Retinoic Acid Receptor gamma (RARg) Agonism, RARG (gene 5916) (P13631 whole entry, looked up): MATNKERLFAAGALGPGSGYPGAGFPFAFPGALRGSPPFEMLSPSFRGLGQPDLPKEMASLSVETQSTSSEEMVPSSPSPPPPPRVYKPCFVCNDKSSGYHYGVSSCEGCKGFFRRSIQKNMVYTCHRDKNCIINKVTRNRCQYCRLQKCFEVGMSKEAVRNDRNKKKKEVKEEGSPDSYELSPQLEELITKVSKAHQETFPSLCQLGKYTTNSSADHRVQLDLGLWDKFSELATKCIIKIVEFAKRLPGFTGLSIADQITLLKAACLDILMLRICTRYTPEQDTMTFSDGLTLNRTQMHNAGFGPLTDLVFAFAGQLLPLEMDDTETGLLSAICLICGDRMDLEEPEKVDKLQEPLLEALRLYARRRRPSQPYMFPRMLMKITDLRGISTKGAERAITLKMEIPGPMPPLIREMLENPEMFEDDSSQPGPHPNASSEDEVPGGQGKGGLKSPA

Row | SMILES | AC50 | outcome
1 | ClC1=C(Cl)[C@]2(Cl)[C@@H]3[C@@H]4C[C@@H]([C@H]5O[C@@H]45)[C@@H]3[C@@]1(Cl)C2(Cl)Cl | 6.6 µM (active) | –
2 | Cc1ccc2cc3c(ccc4ccccc43)c3c2c1CC3 | – | inactive
3 | ClC1=C(Cl)[C@]2(Cl)[C@@H]3[C@H]4C[C@H]([C@@H]5O[C@H]45)[C@@H]3[C@@]1(Cl)C2(Cl)Cl | 6.15 µM (active) | –
